Screening data: PubChem BioAssay, The Scripps Research Institute Molecular Screening Center
An excerpt weighted towards active compounds, which were near 3.2% of everything screened.
bovine MsrA act: bovine methionine sulfoxide reductase A activation; purified bovine MsrA, absorbance read-out; activation, % at 10.6 µM; 0.3% of 360,000 active; AID 602163; in the data active = activation above about 7.5%
HGIII-sPLA2 inh: Inhibits HGIII-sPLA2 liposome hydrolysis, primary screen. Q9NZ20. QFRET BODIPY PC-A2 liposome hydrolysis, fluorescence. inhibition, % at 12.2 µM. 0.56% of 370,000 active;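 active = inhibition above mean plus 3 SD of compounds lying within the high and low control bounds, cut at about 19% in these data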
Target sequence (Q9NZ20 whole entry, looked up): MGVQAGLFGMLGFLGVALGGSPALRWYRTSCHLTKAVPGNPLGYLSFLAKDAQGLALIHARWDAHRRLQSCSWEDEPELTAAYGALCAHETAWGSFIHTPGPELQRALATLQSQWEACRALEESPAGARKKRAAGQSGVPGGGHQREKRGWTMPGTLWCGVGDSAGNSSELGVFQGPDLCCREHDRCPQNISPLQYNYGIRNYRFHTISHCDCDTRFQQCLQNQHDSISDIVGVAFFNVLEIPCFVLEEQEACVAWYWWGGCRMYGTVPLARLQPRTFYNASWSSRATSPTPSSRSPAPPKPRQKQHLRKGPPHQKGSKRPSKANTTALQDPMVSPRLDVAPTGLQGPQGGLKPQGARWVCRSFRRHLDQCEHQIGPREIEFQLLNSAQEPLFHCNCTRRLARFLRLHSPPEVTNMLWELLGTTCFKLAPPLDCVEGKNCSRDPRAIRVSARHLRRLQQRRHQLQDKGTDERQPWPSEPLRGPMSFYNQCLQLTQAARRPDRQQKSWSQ
rCAG RNA binder: binds r(CAG) RNA repeats. 1.3% of 370,000 active. inhibition, % at 3 µM. r(CAG) RNA repeat, TO-PRO-1 dye displacement fluorescence;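 active = inhibition above the plate cutoff, the mean of all test compounds on that plate plus 3 SD, cut at about 35% in these data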;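 note: higher means more dye released from RNA so lower well fluorescence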
MsrA inh: inhibits bovine methionine sulfoxide reductase A; purified bovine MsrA, absorbance read-out; inhibition, % at 15.5 µM; 0.75% of 360,000 active; AID 651718
PG9 binder: PG9 antibody binding by small molecule; TR-FRET gp120-PG9 antibody binding; 0.43% of 360,000 active; inhibition, % at 6.7 µM; in the data active = inhibition above about 8.5%
MsrA conf: bovine MsrA inhibition, confirmed. shares compounds with MsrA inh. purified bovine MsrA, absorbance read-out. inhibition, % at 15.5 µM. 41% of 2,300 active. AID 651822;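 note: coupled to thioredoxin reductase with NADPH and selenocystamine and DMSO as substrate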
Numbers stand for hits; ! = not confirmed by another sample. Cut-off read from the data, not from the text of the source, unless noted: active = inhibition above about 4.5%; inactive = the rest.

Results for O=C(NCCc1ccccc1)c1coc(=O)c(Br)c1 ?
bovine MsrA act: inactive; HGIII-sPLA2 inh: inactive; rCAG RNA binder: inactive; MsrA inh: 5.6; PG9 binder: inactive; MsrA conf: 6.5

How did O=C(N/N=C/c1ccc(Br)o1)/C(=C/c1ccc([N+](=O)[O-])cc1)NC(=O)c1ccccc1 do in these assays?
bovine MsrA act: inactive; HGIII-sPLA2 inh: inactive; rCAG RNA binder: inactive; MsrA inh: 5.3; PG9 binder: inactive; MsrA conf: inactive

What do the screens show for `CC(C)(C)c1ccc(-c2nnc(SCC(=O)Nc3cccc4ccccc34)n2Cc2ccco2)cc1`?
HGIII-sPLA2 inh: inactive; rCAG RNA binder: inactive

Results for COc1ccccc1C1Nc2ccccc2NC2=C1C(=O)CC(C)(C)C2 (centres undefined) ?
bovine MsrA act: inactive; HGIII-sPLA2 inh: inactive; rCAG RNA binder: inactive; MsrA inh: 5.4; PG9 binder: inactive; MsrA conf: inactive

Results for Nc1n[nH]c(N)c1N=Nc1ccccc1 ?
bovine MsrA act: inactive; HGIII-sPLA2 inh: inactive; rCAG RNA binder: inactive; MsrA inh: 5.0; PG9 binder: inactive; MsrA conf: inactive

How did O=C(CSc1nnc(-c2cccnc2)n1Cc1ccco1)Nc1ccc(Cl)c(Cl)c1 do in these assays?
HGIII-sPLA2 inh: inactive; rCAG RNA binder: inactive

How did CCOC(=O)C1CCN(CC(=O)c2ccc(O)c(C)c2O)CC1 do in these assays?
bovine MsrA act: inactive; HGIII-sPLA2 inh: inactive; rCAG RNA binder: inactive; MsrA inh: 4.7; PG9 binder: inactive; MsrA conf: inactive

How did CCOc1ccc(C2C(C#N)=C(N)SC(N)=C2C#N)cc1OCC do in these assays?
bovine MsrA act: inactive; HGIII-sPLA2 inh: inactive; rCAG RNA binder: inactive; MsrA inh: inactive; PG9 binder: inactive

Results for CC1=CSC2=NC(=O)/C(=C\c3cccn3-c3ccccc3)C(=N)N12 ?
bovine MsrA act: inactive; HGIII-sPLA2 inh: inactive; rCAG RNA binder: inactive; MsrA inh: inactive; PG9 binder: inactive

Results for CC(C)C(=O)Nc1nnc(CSCc2ccccc2F)s1 ?
bovine MsrA act: inactive; HGIII-sPLA2 inh: inactive; rCAG RNA binder: inactive; MsrA inh: inactive; PG9 binder: inactive

What do the screens show for `CCN(CC)CCCNC(=O)CSc1nc2cccnc2n1C`?
HGIII-sPLA2 inh: inactive; rCAG RNA binder: inactive

What do the screens show for `CC(C)CNC(=O)c1coc(=O)c(Br)c1`?
bovine MsrA act: inactive; HGIII-sPLA2 inh: inactive; rCAG RNA binder: inactive; MsrA inh: 5.7; PG9 binder: inactive; MsrA conf: 6.1

How did CC(=O)N[C@H]1C[C@@H]2O[C@H](CO)CC[C@@H]2O[C@@H]1CCc1ccc(-c2ccc(F)cc2)cc1 do in these assays?
HGIII-sPLA2 inh: inactive; rCAG RNA binder: inactive

What do the screens show for `O=C(N/N=C/c1ccco1)/C(=C/c1cccc([N+](=O)[O-])c1)NC(=O)c1ccccc1`?
bovine MsrA act: inactive; HGIII-sPLA2 inh: inactive; rCAG RNA binder: inactive; MsrA inh: 5.4; PG9 binder: inactive; MsrA conf: inactive

How did CNC(=O)C1CC(=O)N/C(=N/N=C(\C)c2cccs2)S1 (centres undefined) do in these assays?
bovine MsrA act: inactive; HGIII-sPLA2 inh: inactive; rCAG RNA binder: inactive; MsrA inh: 6.1; PG9 binder: inactive; MsrA conf: 4.7

Results for S=c1[nH]nc(C2CCCCC2)n1/N=C/c1ccccc1Br ?
bovine MsrA act: inactive; HGIII-sPLA2 inh: inactive; rCAG RNA binder: inactive; MsrA inh: 13; PG9 binder: inactive; MsrA conf: 12

What do the screens show for `COc1cccc(-c2coc3c(C)c4oc(=O)c(CC(=O)O)c(C)c4cc23)c1`?
bovine MsrA act: inactive; HGIII-sPLA2 inh: inactive; rCAG RNA binder: inactive; MsrA inh: inactive; PG9 binder: inactive

What do the screens show for `CCOc1ccc(C(O)c2nccn2Cc2ccccc2)cc1` (centres undefined)?
bovine MsrA act: inactive; HGIII-sPLA2 inh: inactive; rCAG RNA binder: inactive; MsrA inh: 8.8; PG9 binder: inactive; MsrA conf: inactive

What do the screens show for `CC1(C)CC(=O)C2=C(C1)Nc1ccccc1NC2c1ccc2c(c1)OCO2` (centres undefined)?
bovine MsrA act: inactive; HGIII-sPLA2 inh: inactive; rCAG RNA binder: inactive; MsrA inh: 6.6; PG9 binder: inactive; MsrA conf: inactive

What do the screens show for `O=S(=O)(O)Sc1ccccc1`?
bovine MsrA act: inactive; HGIII-sPLA2 inh: inactive; rCAG RNA binder: inactive; MsrA inh: 8.5; PG9 binder: inactive; MsrA conf: inactive
